# Measurements: PubChem BioAssay AID651820 (National Center for Advancing Translational Sciences (NCATS), 2012)
# Out of some 340,000 compounds screened, about 12,000 (3.5%) were called active. A call without a number means that no potency is given here. Inconclusive results (about 18%) are left out. Many of the other results were omitted from the sample, so actives are more common in it than they were. A number with no mark means an inactive call. Calls follow the shape of the dose curve; as a rule, active = well fitted inhibition curve with a large enough effect; inconclusive = small, poorly fitted or top-dose-only effect, or another doubt; inactive = no such curve, though single readings can be large or run the other way.
# Assay: qHTS Assay for Inhibitors of Hepatitis C Virus (HCV)
# Conditions: Huh7.5.1 HCVcc-Cre infection, luciferase reporter, 44 h; series mostly up to 41.8 µM
# Summary of the method: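 Compounds are dispensed onto cells plated 4 h earlier at 1,000 per well, with HCVcc-Cre virus (about 0.5 moi) added next. Following 44 h of culture, luminescent signal is measured for 15 sec after 15 min with substrate at room temperature.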
# Potency is read from the fitted curve at half-maximal effect.
SMILES,Potency,"activity change, negative = inhibition"
CCOc1ccc(-c2nc(N)ncc2-c2ccccc2OC)c(O)c1,inactive,
Cc1ccc(S(=O)(=O)N(Cc2cc3ccccc3[nH]c2=O)CC2CCCO2)cc1 (stereo not given),inactive,
COC(=O)Cc1ccc(OC(=O)C2CCN(S(=O)(=O)c3ccc(OC)c(OC)c3)CC2)cc1,inactive,
Nc1nc(Nc2ccccc2)nc(NCCO)c1[N+](=O)[O-],inactive,
COc1ccccc1-n1cnc2cc(NS(=O)(=O)c3ccccc3)ccc21,22.4 µM (active),
Nc1c(C(=O)OCC(=O)Nc2ccc(OC(F)F)cc2)[nH]c(=O)[nH]c1=O,inactive,
O=C(Nc1cc(Cl)ccc1N1CCOCC1)c1ccc(N2CCCC2=O)cc1,35.5 µM (active),
CC12CCCCC1=CC(=O)CC2 (stereo not given),inactive,
Cc1ccccc1CSCCNC(=O)c1ccc(N(C)S(=O)(=O)c2ccccc2)cc1,10 µM (active),
O=C1c2ccccc2S(=O)(=O)N1CC(O)Cn1c2ccccc2c2ccccc21 (stereo not given),inactive,
C/C(=N\Nc1ccc(Cl)nn1)c1ccccc1O,0.501 µM (active),
COc1cccc(CNc2nc3nc4c(c(=O)n3[nH]2)CCC4)c1,inactive,
COc1cc(OC)c(OC)cc1/C=N/Nc1ncnc2c1[nH]c1ccc(C)cc12,inactive,
CC(CC(=O)O)CC(=O)NNC(=O)c1cccc(Br)c1 (stereo not given),inactive,
COc1ccc(C(C)(C)C)cc1NC(=O)CCN1C(=O)C2CCCCC2C1=O (stereo not given),inactive,
CCOc1ccc(-c2c(C)n([O-])c3c([n+]2=O)CCCC3)cc1,inactive,
COc1ccc(/C=C/C(=O)c2ccc(OC)cc2O)cc1,,1.23% [at 8.37 µM]
CCN1CCc2c(C#N)c(NCc3ccccc3)nc(NCCO)c2C1,inactive,
CCSc1nc2sc3c(c2c(=O)n1-c1ccc(C)cc1)CCN(C)C3,inactive,
Cc1ccc(C)c(NC(=S)NNC(=O)c2csc(C)c2)c1,inactive,
Cc1cccc(N2CCN(c3ccc(C(N)=O)cc3[N+](=O)[O-])CC2)c1C,inactive,
COc1cc(C(=O)NCC(=O)NCCSc2ccc(Br)cc2)cc(OC)c1OC,inactive,
COc1ccc(C(=O)NCc2ccc(Cl)cc2)cc1S(=O)(=O)N1CCCC1,inactive,
O=C(N/N=C/c1cccnc1)c1cc2ccccc2cc1O,inactive,
CCOc1ccc(-n2c(O)c(/C=N/Nc3nc(C)cc(C)n3)c3ccccc3c2=O)cc1,2.24 µM (active),

SMILES,Potency,"activity change, negative = inhibition"
CC[C@@]1(C(=O)OC)N[C@H](CN(C)C(C)=O)[C@@H]2C(=O)N(C)C(=O)[C@@H]21,inactive,
CC(=O)Nc1ccc(NC(=O)CSC2=NS(=O)(=O)c3ccccc3N2)cc1,inactive,
CCCc1nc2ccccc2c(C(=O)OCC(=O)c2ccc3c(c2)NC(=O)CO3)c1CC,inactive,
CC(OC(=O)c1ccc(S(=O)(=O)N2CCOCC2)cc1)c1ccccc1 (stereo not given),inactive,
Cn1c(CNC(=O)c2ccco2)nnc1SCC(=O)N1CCN(c2ccccc2)CC1,inactive,
COc1ccc(C(=O)NC2CCCc3c2cnn3-c2cccc(C)c2C)c(OC)n1 (stereo not given),2.24 µM (active),
O=c1ccn([C@@H]2O[C@H](CNS(=O)(=O)c3cc4ccccc4s3)[C@@H](O)[C@H]2O)c(=O)[nH]1,inactive,
CCOC(=O)C1=CN(Cc2ccc(Br)cc2)S(=O)(=O)N(C)C1C (stereo not given),inactive,
c1ccc2c(c1)OC1OC2Oc2ccccc21,inactive,
CCC(O)CNc1nc(-n2nc(C)cc2C)nc2sc3c(c12)CC(C)(C)OC3 (stereo not given),inactive,
COc1ccc(-c2cc(C(=O)N3CCN(c4ccc(F)cc4)CC3)no2)cc1,22.4 µM (active),
CC1(C)Cc2cccc(OCC(N)=O)c2O1,inactive,
COc1cc(/C=C/C2=CC(C)(C)NC(=S)N2)cc(OC)c1OC,inactive,
O=C(c1ccccc1)c1ccc(OCC(O)CN2CCCC2)cc1 (stereo not given),inactive,
Cc1cc([N+](=O)[O-])c(=O)[nH]c1C,inactive,
CNC[C@@H]1Oc2c(NS(C)(=O)=O)cccc2C(=O)N([C@@H](C)CO)C[C@H]1C,inactive,
O=C(NNC(=O)c1cc(-c2ccccc2Cl)nc2ccccc12)c1csc(N2CCOCC2)n1,inactive,
Cc1cc(NC(=O)CSCC(=O)NC(C)c2ccccc2)no1 (stereo not given),inactive,
CC(=O)Nc1ccc(NC(=O)C(C)OC(=O)C2CC(=O)N(CCc3ccccc3)C2)cc1 (stereo not given),inactive,
Cc1cccc(N2CCN(C(=O)c3cnn4c(C(F)F)cc(-c5ccccc5)nc34)CC2)c1C,inactive,
CCCCn1c(N)c(N(CC(C)C)C(=O)CSc2ccc([N+](=O)[O-])cc2)c(=O)[nH]c1=O,inactive,
O=C(NNC(=S)NCc1ccccc1)c1ccc(OC(F)F)cc1,inactive,
COc1ccc(CN2CCC(n3nccc3NC(=O)CCCc3ccccc3)CC2)cc1C,10 µM (active),
CCc1cccc(CC)c1NC(=S)NCc1ccc2[nH]c(C)cc2c1,14.1 µM (active),
CSCc1cc(N(C)C)nc(SCc2ccc(Cl)cc2Cl)n1,8.91 µM (active),

SMILES,Potency,"activity change, negative = inhibition"
COc1ccc(-c2csc(Nc3ccc(O)cc3)n2)cc1,12.6 µM (active),
Cc1cc2c(cc1C)N(C(=O)CN1C(=O)c3ccccc3C1=O)C(C)(C)c1ssc(=S)c1-2,8.91 µM (active),
CCOC(=O)N1CCN(C(=O)c2cc3c(-c4ccc(Cl)cc4)nn(C)c3s2)CC1,inactive,
O=C(C(c1ccccc1)c1ccccc1)N1CCN(CC(O)COc2ccccc2)CC1 (stereo not given),inactive,
COc1cc(/C=N/O)cc(Br)c1OS(=O)(=O)c1ccc(C)cc1,inactive,
COC(=O)c1sc2ncccc2c1OCc1ccc(Cl)cc1Cl,inactive,
O=C1OC(Cc2ccccc2)C(c2ccccc2)C1=O (stereo not given),inactive,
Nc1c(C(=O)c2cccs2)sc2nsc(SCCN3CCCCC3)c12,10 µM (active),
COc1ccccc1-n1cnc2cc(C(=O)NCC3CCCO3)ccc21 (stereo not given),inactive,
Oc1cccc(/C=N/Nc2ccc(Cl)nn2)c1O,2.51 µM (active),
C[C@@H]1ON(C)[C@H]2C[C@H]3c4cc(N5CCN(C)CC5)ccc4CCN3C(=O)[C@@H]12,inactive,
O=C(COC(=O)c1ccc(O)cc1O)c1ccc2c(c1)OCCO2,inactive,
O=C(C[n+]1cc(Br)cc2ccccc21)c1ccc(F)cc1,10 µM (active),
COc1cccc(CC(=O)Nc2nc(-c3ccc(OC)c(OC)c3)cs2)c1,12.6 µM (active),
CCc1ccc(-c2nn(-c3ccccc3C)cc2C(=O)N2CCN(C3CCS(=O)(=O)C3)CC2)cc1 (stereo not given),inactive,
CCc1nnc(NS(=O)(=O)c2ccc(NC(=O)c3cccc(OC(F)(F)C(F)F)c3)cc2)s1,inactive,
CCOc1ccc(OCC(=O)OC(C)C(=O)NC2CCCCC2C)cc1 (stereo not given),inactive,
CCOc1ccc(S(=O)(=O)NCCC(=O)NCC2CCCO2)cc1 (stereo not given),inactive,
Cc1ccc(-c2nn(-c3ccccc3)cc2C(=O)NC2CCC(O)CC2)cc1 (stereo not given),inactive,
O=C(NN=Cc1ccc([N+](=O)[O-])cc1)C1CC1,inactive,
O=C(NNS(=O)(=O)c1c(F)cc(F)c(Cl)c1F)C12CC3CC(CC(C3)C1)C2,inactive,
Cc1cc(N2CCCC2)n2nc(C)c(-c3ccccc3)c2n1,inactive,
CCCCCCCN=C(C)c1ccccc1O,inactive,
CC1CC(C)CN(C(=O)COC(=O)c2ccc3ncsc3c2)C1 (stereo not given),inactive,
O=C(CC1SC(N2CCCC2)=NC1=O)Nc1ccc(C(=O)NCCc2ccc(F)cc2)cc1 (stereo not given),inactive,

SMILES,Potency,"activity change, negative = inhibition"
CC(NC(=O)c1ccccc1SCC(=O)N1CCCC1)c1ccccc1 (stereo not given),inactive,
C=CCn1c(SCC(=O)Nc2ccc(NC(C)=O)cc2)nc2sc(C)c(C)c2c1=O,inactive,
COc1cc(CC(=O)Nc2nc(-c3ccc(F)c(F)c3)cs2)cc(OC)c1OC,10 µM (active),
O=C(COC(=O)Cc1ccc([N+](=O)[O-])cc1)NC1CCCCCC1,inactive,
CCOC(=O)N1CCN(CC(=O)c2c(C)[nH]c3ccccc23)CC1,inactive,
Cc1cc(C(C)(C)C)n2nc(C)c(-c3ccccc3)c2n1,inactive,
CCCCn1c(SCc2ncc(-c3ccccc3)o2)nc2cc(S(N)(=O)=O)ccc21,6.31 µM (active),
COc1ccc(S(=O)(=O)N2CCOC2CNC(=O)C(=O)NCc2ccncc2)cc1C (stereo not given),inactive,
OC(Cn1c2ccccc2c2ccccc21)C[n+]1ccccc1 (stereo not given),inactive,
Cc1n[nH]c(=O)c2c(NC(=O)COC(=O)c3ncc(Cl)c(Cl)c3Cl)oc(C)c12,inactive,
CCOc1ccc(/C=C(/C#N)c2nnc(N3CCOCC3)n2-c2ccccc2)cc1OC,inactive,
Cn1cccc1C(=O)OCC(=O)NCCc1ccccc1,inactive,
Cc1occc1-c1nnc(SCC(=O)NC2(C#N)CCCC2)n1C,inactive,
c1ccc(Cc2ccc(OCCn3ccnc3)cc2)cc1,12.6 µM (active),
COc1ccc(OCCCCN2CCC(C)CC2)cc1,inactive,
Brc1ccc(OCCn2ccnc2)cc1,inactive,
Cc1ccc(CN2CCC(n3nccc3NC(=O)CCCc3ccccc3)CC2)o1,inactive,
CC(C)(C)C(=O)Nc1ccc(C(=O)N/N=C/c2ccccc2OC(=O)c2ccc(Cl)cc2Cl)cc1,10 µM (active),
COc1ccc(-c2nc(N)ncc2-c2ccc(Cl)cc2)c(O)c1,inactive,
O=C(COC(=O)CCOc1ccccc1)Nc1cc(S(=O)(=O)N2CCCCC2)ccc1Cl,inactive,
CCN(CC(=O)Nc1ccccc1C(F)(F)F)C(=O)C1CCN(C(=O)Nc2ccccc2)CC1,inactive,
CC1(C)Cc2cccc(OCC(=O)N3CCN(c4ccc([N+](=O)[O-])cc4)CC3)c2O1,10 µM (active),
O=C(NCCCN1CCOCC1)c1ccc(N2CCCC2)c([N+](=O)[O-])c1,inactive,
Clc1ccc(C2=CSC3=Nc4cccc5cccc(c45)N23)cc1,5.01 µM (active),
CC(=O)Nc1ccc(S(=O)(=O)Oc2ccc(Br)cc2C(=S)N2CCOCC2)cc1,inactive,
